Compound activity deposited in PubChem BioAssay by National Center for Advancing Translational Sciences (NCATS).
Hits are enriched below; roughly 19% of the tested compounds scored in any of these assays.
Shiga toxin inh = blocks Shiga toxin action in Vero cells. Vero cells, Shiga toxin protein synthesis inhibition reporter. inhibition, % at 38.7 µM. 290,000 compounds, 9.2% hits. AID 2315; in the data active = inhibition mostly above about 28%, no sharp cut-off; inactive = mostly below about 43%
Pf growth 48h = P. falciparum growth inhibition at 48 hours (one generation) | P. falciparum luciferase growth in erythrocytes, 48 h | Potency, µM (series often up to 28.7 µM), hits mostly inhibitors | 310,000 compounds, 5.9% hits | AID 504832
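Cell-based growth assay: transgenic P. falciparum expressing firefly luciferase, cultured in red cells within RPMI 1640 containing 0.5% w/v Albumax, 24 mM bicarbonate and gentamycin. A drop in luciferase activity indicates inhibition.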
Pf growth 96h = P. falciparum growth inhibition at 96 hours. P. falciparum luciferase reporter growth, 96 h. Potency, µM (highest dose often 28.7 µM), usual class: inhibitors. 320,000 compounds, 6.9% hits. AID 504834
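Two parasite generations (96 h, 37 C, 5% CO2) of compound exposure in infected erythrocytes (0.05% parasitemia, 2% hematocrit). Luciferase-reporter P. falciparum; decreased luminescence indicates inhibited growth, aimed at apicoplast-acting delayed death.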
CHX counter = counter-screen hit for Shiga toxin inhibitors, cycloheximide; cell reporter, cycloheximide protein synthesis inhibition counterscreen; max response, %; 300,000 compounds, 12% hits; in the data active = max response mostly above about 13%, no sharp cut-off; inactive = mostly below about 14%; also: read at 38.3 µM for the half of the compounds with a filed dose
Marburg entry inh = Marburg virus entry inhibition; AID 540276; 300,000 compounds, 1.8% hits; Potency, µM (highest dose often 37.8 µM), usual class: inhibitors; Marburg virus pseudotyped entry inhibition, cell reporter; calls by dose curve; tested in HEK293 cells
Lassa entry inh = inhibitors of Lassa virus binding or cell entry. Lassa virus pseudotype entry inhibition, cell reporter. Potency, µM (top dose mostly 37.9 µM), usual class: inhibitors. 300,000 compounds, 1.2% hits; calls by dose curve; tested in HEK293 cells; also: nearly all actives have a fitted effect of over 50% in size
Large screens that a line does not name were inactive; ! = repeats disagree. Unless noted, calls follow the shape of the dose curve; as a rule, active = well fitted inhibition curve with a large enough effect; inconclusive = small, poorly fitted or top-dose-only effect, or another doubt; inactive = no such curve, though single readings can be large or run the other way.

COc1ccc(/C=C2\CCC(C3CCCC3)C2=O)cc1OC (stereo unspecified)	Shiga toxin inh 49.0, CHX counter 35.6, Marburg entry inh inconclusive
Cc1cc(C)cc(NC(=O)NCc2c(-c3ccccc3)noc2C)c1	Pf growth 48h inconclusive, Pf growth 96h inconclusive
CCN1C(=O)[C@H]2[C@@H](c3ccc(-c4ccc(OC)cc4)cc3)N3CCC[C@@]3(C(=O)OC)[C@H]2C1=O	Pf growth 48h 13µM, Pf growth 96h inconclusive (no result: Shiga toxin inh, CHX counter, Marburg entry inh, Lassa entry inh)
COc1cc(-c2nc(-c3ccccc3)c(-c3ccc(F)cc3)[nH]2)cc2c1OCO2	Pf growth 48h inconclusive, Lassa entry inh inconclusive
O=C(Nc1ccccc1NC(=O)c1ccccc1F)c1ccccc1F	Pf growth 48h inconclusive
CCN=C1S/C(=C\c2cn(CC)c3ccccc23)C(=O)N1CC	Pf growth 48h inconclusive, Pf growth 96h inconclusive, Lassa entry inh inconclusive
CC(=O)NC(CCS(C)(=O)=O)C(=O)Nc1nc(C)cs1 (stereo unspecified)	Marburg entry inh inconclusive
COc1ccc2c(c1OC)C(=O)N1c3ccccc3C(=O)N(c3ccccc3F)C21 (stereo unspecified)	Pf growth 48h 10µM, Pf growth 96h 12µM, Marburg entry inh inconclusive, Lassa entry inh inconclusive
COCCn1c(SCC(=O)NC(=O)NCc2ccccc2)nc2ccccc21	Marburg entry inh inconclusive
Cc1noc(C(=O)NCC2CCCO2)c1Cl (stereo unspecified)	none (no result: Marburg entry inh, Lassa entry inh)
CC(=O)Nc1ccc(N2CCN(C(=O)c3cccs3)CC2)cc1	none
NC(=O)C1CCN(C(=O)CSc2nc3ccccc3[nH]2)CC1	none (no result: Pf growth 48h)
CCc1cc(=O)oc2c3c(cc(OCC(=O)NCc4ccco4)c12)OC(C)(C)CC3	Shiga toxin inh 34, Pf growth 96h inconclusive, CHX counter 33 (no result: Marburg entry inh, Lassa entry inh)
CCc1ccc(/C=c2\s/c(=C\C(=O)C(C)(C)C)[nH]c2=O)cc1	Pf growth 48h 3.3µM, Lassa entry inh inconclusive (no result: Pf growth 96h)
Cc1c(Cl)cccc1NC(=O)CSc1nncn1-c1cccnc1	Pf growth 96h inconclusive (no result: Lassa entry inh)
C/C(=N/NC(=O)c1ccc2c(c1)OCO2)c1ccc(NC(=O)c2ccc(F)cc2)cc1	Shiga toxin inh 40, CHX counter 34
COc1ccc(Cl)cc1-c1n[nH]c(=S)n1C1CCCCC1	Pf growth 48h inconclusive, Marburg entry inh inconclusive (no result: Pf growth 96h)
Cc1cccc(NC(=O)CC2C(=O)NC3CCCCC3N2C(=O)c2ccccc2Cl)c1 (stereo unspecified)	Lassa entry inh inconclusive
Cc1ccccc1NC(=O)CSc1nnc(COc2ccc(Cl)cc2)o1	Marburg entry inh inconclusive (no result: Shiga toxin inh, Pf growth 48h, Pf growth 96h, CHX counter)
CN(c1ccc(C(=O)Nc2cccc([N+](=O)[O-])c2)cc1)S(C)(=O)=O	Marburg entry inh inconclusive
COc1cccc(-c2cc(C(=O)Nc3nc4ccccc4s3)c3ccccc3n2)c1	Pf growth 48h inconclusive, Pf growth 96h inconclusive, Marburg entry inh inconclusive
O=C(Cc1ccsc1-c1ccccc1)NO	Pf growth 48h 13.1µM
COc1ccc(C(=O)C2CCCN(C(=O)c3ccccc3C(C)=O)C2)cc1F (stereo unspecified)	Pf growth 96h inconclusive, CHX counter 30
O=C(NCCNC(=O)C(c1ccccc1)c1ccccc1)c1ccco1	none (no result: Pf growth 96h)
NS(=O)(=O)c1ccc(CCNc2ccnc3cc(Cl)ccc23)cc1	Pf growth 48h 12µM, CHX counter 32, Marburg entry inh inconclusive (no result: Lassa entry inh)
C(/C=C/c1ccccc1)=N/N1CCN(c2ccccc2)CC1	CHX counter 16.4, Marburg entry inh inconclusive
C/C(=N\NC(=O)c1ccco1)c1ccc(-c2ccccc2)cc1	Shiga toxin inh 107.9, Pf growth 48h inconclusive, Pf growth 96h inconclusive, CHX counter 23.4, Marburg entry inh inconclusive, Lassa entry inh inconclusive
Cc1c(C(=O)Nc2ccc(F)c(F)c2)oc2ccc(S(=O)(=O)N(C)C3CCCCC3)cc12	none (no result: Shiga toxin inh, Pf growth 48h, Pf growth 96h, CHX counter, Marburg entry inh)
O=C(CSc1nnc(Nc2ccccc2F)s1)NCc1ccco1	Pf growth 48h inconclusive, Pf growth 96h inconclusive, Lassa entry inh inconclusive
Nc1nc(SCC(=O)NCC2CCCO2)[nH]c(=O)c1NC(=O)c1ccc(F)c(F)c1 (stereo unspecified)	Pf growth 96h 17µM
OC(c1ccccc1)c1nc2ccccc2s1 (stereo unspecified)	none (no result: Pf growth 48h)
CCOC(=O)c1ccc(/[N+]([O-])=C/c2ccccc2)cc1	none (no result: Shiga toxin inh, CHX counter, Marburg entry inh, Lassa entry inh)
CCOC(=O)N1CCN(C(=O)C2CCCCC2)CC1	none (no result: Pf growth 48h)
O=[N+]([O-])c1cc2c(cc1/C=N/n1c(-c3ccccn3)n[nH]c1=S)OCO2	none
CC(=O)Oc1ccc(NC(=O)CSc2ccccc2)cc1	Pf growth 96h inconclusive, CHX counter 45, Marburg entry inh inconclusive
CC(=O)Nc1ccc(S(=O)(=O)N(c2cccnc2)S(=O)(=O)c2ccc(NC(C)=O)cc2)cc1	Marburg entry inh inconclusive, Lassa entry inh 0.82µM
COc1ccc(C(CNC(=O)c2ccc(C)c(S(=O)(=O)Nc3ccccc3OC)c2)N2CCCC2)cc1 (stereo unspecified)	Pf growth 48h 4.1µM, Pf growth 96h inconclusive, Marburg entry inh inconclusive
O=C(c1ccc2c3n(nc2c1)-c1ccc(Cl)cc1CO3)N1CCOCC1	Shiga toxin inh 56, CHX counter 21 (no result: Marburg entry inh, Lassa entry inh)
C=C1CCC[C@]2(C)C[C@H]3OC(=O)C(CNCC(C)C)[C@H]3CC12 (stereo partly specified)	Pf growth 96h inconclusive (no result: Marburg entry inh, Lassa entry inh)
CCCCCCC(O)(c1ccccc1)C(CN1CCOCC1)c1ccccc1 (stereo unspecified)	Pf growth 48h 3.29µM (no result: Marburg entry inh, Lassa entry inh)
Cn1c(CSCc2ccccc2Cl)nnc1SCC(=O)Nc1nccs1	Pf growth 48h inconclusive, Pf growth 96h 12µM, Marburg entry inh inconclusive
Fc1ccccc1CCNCc1cccc2ccccc12	CHX counter 18, Marburg entry inh inconclusive
CCN1CCN(CC(=O)Nc2cc(S(=O)(=O)N3CCCCC3)ccc2Cl)CC1	Marburg entry inh inconclusive (no result: Shiga toxin inh, Pf growth 48h, Pf growth 96h, CHX counter)
Cc1ccccc1NC(=O)c1ccc2[nH]c(C)c(C)c2c1	none (no result: Shiga toxin inh, Pf growth 48h, Pf growth 96h, CHX counter, Marburg entry inh)
Nc1cc2nc[nH]c2cc1N	Pf growth 96h inconclusive
COc1ccc(C(=O)Nc2ccc(NC(=O)C3CC3)nc2)cc1	Pf growth 96h 10µM
COCCNC(=S)N/N=C/c1ccc(N2CCOCC2)cc1	Marburg entry inh 23µM, Lassa entry inh inconclusive
C/C(CC(=O)Nc1ccc2c(c1)OCCO2)=N\NC(=O)COc1ccccc1C	none
O=C(Nc1ccccc1C(=O)N1CCOCC1)C1CC(=O)N(C2CCCC2)C1 (stereo unspecified)	Pf growth 96h inconclusive
COC(=O)c1sccc1NC(=O)c1cccc(OC)c1	Marburg entry inh inconclusive (no result: Pf growth 48h)
COc1nc(Nc2cccc(F)c2)nc(OC)n1	CHX counter 20 (no result: Shiga toxin inh, Marburg entry inh, Lassa entry inh)
C/C(=N\NC(=S)Nc1ccccc1C)c1cc2ccccc2o1	Shiga toxin inh 26, Pf growth 48h inconclusive, Pf growth 96h 7.4µM, CHX counter 17, Marburg entry inh inconclusive, Lassa entry inh inconclusive
C#CCOCCOCCOCCNc1nc(N2CCN(C(=O)[C@H](Cc3cc4ccccc4[nH]3)n3cc([C@@H](N)Cc4ccc(O)cc4)nn3)CC2)nc(N2CCN(C(=O)[C@H](Cc3cc4ccccc4[nH]3)n3cc([C@@H](N)CC(C)C)nn3)CC2)n1	Pf growth 48h 13µM, Pf growth 96h 10µM (no result: Marburg entry inh, Lassa entry inh)
COCCC(=O)N1CCC(Oc2ccc(C(=O)N3CCCCCC3)cc2)CC1	Pf growth 48h inconclusive, Pf growth 96h inconclusive (no result: Marburg entry inh, Lassa entry inh)
Cc1ccc(S(=O)(=O)NCCC(=O)Oc2ccc3ccc(=O)oc3c2)cc1	none (no result: Marburg entry inh, Lassa entry inh)
Cc1cc(/C=C(\C#N)C(=O)Nc2ccccc2)c(C)n1-c1ccc(C(=O)O)cc1	Pf growth 96h inconclusive (no result: Marburg entry inh, Lassa entry inh)
